High-throughput results: PubChem, National Center for Advancing Translational Sciences (NCATS)
Sampled rows, rich in hits. Any-hit rate of the full collection: about 4.6%.
TRHR agonist: TRH receptor (human) agonism; 0.18% of 360,000 active; P34981; activation, % at 2 µM; TRHR cells, calcium flux fluo-8, FDSS agonist mode; also: 0% is about no effect
Target sequence (P34981 whole entry, looked up): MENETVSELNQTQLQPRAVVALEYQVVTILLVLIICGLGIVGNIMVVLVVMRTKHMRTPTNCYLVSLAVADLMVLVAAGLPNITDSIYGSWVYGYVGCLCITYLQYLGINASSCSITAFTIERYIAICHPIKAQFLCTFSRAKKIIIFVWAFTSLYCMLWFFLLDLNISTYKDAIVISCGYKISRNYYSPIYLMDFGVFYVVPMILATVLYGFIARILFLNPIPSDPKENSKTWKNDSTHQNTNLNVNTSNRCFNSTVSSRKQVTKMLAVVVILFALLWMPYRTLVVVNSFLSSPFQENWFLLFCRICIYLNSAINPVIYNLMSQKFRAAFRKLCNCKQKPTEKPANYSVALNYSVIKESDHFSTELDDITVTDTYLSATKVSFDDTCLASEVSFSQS
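TRHR-expressing cells, plated overnight in medium with 10% serum, were loaded with fluo-8 calcium dye at room temperature. After a 10 s baseline, library compound was pin-added and calcium release was recorded kinetically (ex 480/em 530) as agonist response.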
D1 antag: human D1 dopamine receptor antagonism. 3.2% of 360,000 active. activity change, negative = inhibition, % at 10 µM. P21728. HEK293 TREx D1 cells, calcium flux, dopamine EC80; stronger effect = lower value; in the data active = activity change below about -30%; also: % is scaled to controls: 0 for no effect and ±100 for the full control effect
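Inducible Hek293 Trex D1 cells (tetracycline, overnight, 30 C). Calcium dye 30–90 min RT. Antagonist mode: EC80 dopamine added after 180 s compound read.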
D1 potentiator: potentiators of human D1 dopamine receptor. P21728. HEK293 TREx D1 cells, calcium flux, dopamine EC20 potentiation. potentiation, % at 10 µM. 0.036% of 360,000 active. AID 504651; in the data active = potentiation above about 30%; also: 0% is about no effect
D1 ag: activates the human D1 dopamine receptor. HEK293 T-REx D1 cells, calcium flux, agonist mode. activation, % at 2 µM. P21728. AID 504660. 1% of 360,000 active; also: 0% is about no effect
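Agonism was scored from calcium flux recorded over 180 s (1 read/s) after pintool compound addition, following a 10-cycle baseline. Cells were inducible force-coupled HEK293 TREx D1, plated overnight at 30 C and loaded with no-wash calcium dye.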
TRHR PAM: allosteric enhancers of human TRH receptor; TRHR cells, fluo-8 calcium fluorescence, EC20 TRH enhancement; P34981; 0.66% of 360,000 active; enhancement, % at 2 µM; in the data active = enhancement above about 30%; also: 0% is about no effect
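Enhancer read-out: after compound pinning and an initial kinetic agonist-mode read, an EC20 of TRH (10 nM final) was injected and fluo-8 calcium signal (Ex 480/Em 530) followed at 1 s/cycle for 100 cycles in TRHR-expressing cells.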
* hit, by the source's call; nt = no result given; ! = not confirmed by another sample. Rule as the data show it, unless noted: active = activation above about 30%; inactive = the rest.

SMILES	TRHR agonist	D1 antag	D1 potentiator	D1 ag	TRHR PAM
Cc1ccc(Cl)cc1-n1ncc2c(N3CCN(Cc4ccccc4)CC3)ncnc21	-0.8	-45.2*	-2.2	-2.3	-5.1
COc1ccc(CN2CCC(Oc3cc(C(=O)NC4CC4)ccc3OC)CC2)c(O)c1	0.3	-76.9*	-15.3	3.9	0.6
Cc1c(C(=O)NCc2ccc3c(c2)OCO3)sc2nc(-c3ccc(F)cc3)cn12	-0.2	-41.8*	-12.1	4.3	3.0
Cc1ccc(/C=N/NC(=O)c2nnn(-c3nonc3N)c2-c2ccc3c(c2)OCO3)s1	0.4	70.9	35.5*	48.5*	7.2
O=C(CCn1c(=O)c2cccn2c2cccnc21)Nc1ccccc1Br	-0.3	-2.9	-3.0	0.0	14.9
Cc1ccc(/C=C/c2nc3ccccc3c(=O)[nH]2)cc1	0.9	-39.6*	-4.3	2.3	1.5
COC(=O)Cc1ccc(NC(=S)N2CCC(Cc3ccccc3)CC2)cc1	0.5	-32.2*	-6.6	0.9	-2.6
N#CC1=C(N)SC(N)=C(C#N)C1c1ccc(C(F)(F)F)cc1	2.2	-2.2	1.1	-0.9	3.4
Cc1c(Cl)cccc1NC(=O)Nc1ccc2snnc2c1	2.3	-28.8	-4.0	39.5*	-1.0
C[C@@H](NC(=O)c1nc[nH]c1C(=O)NC1CCN(C(=O)OC(C)(C)C)CC1)c1ccccc1	-0.2	-67.0*	1.9	0.1	-0.3
CC(CC(=O)N1CCN(c2ccccc2)CC1)S(=O)(=O)c1ccc2c(c1)NC(=O)CO2 (configuration not stated)	-0.1	-48.1*	-2.4	7.4	1.1
Cc1cccc(-n2ncc3c(NCCc4ccc(S(N)(=O)=O)cc4)ncnc32)c1	0.1	-47.7*	-10.2	-0.4	-6.2
CCCc1nc2ccccc2n1CC(O)COc1ccc(NC(C)=O)cc1 (configuration not stated)	-0.2	-33.5*	-3.9	2.7	6.7
CC(O)CNCCNCc1c(OCc2ccccc2)ccc2ccccc12 (configuration not stated)	-1.2	3.2	-4.1	121.6*	13.1
CCOc1ccc(CNC(=O)Cn2ccc3cc(S(=O)(=O)N4CCCCC4)ccc32)cc1	0.0	-34.8*	-1.0	1.4	5.1
Cc1cccc(C(=O)N2CCN(c3ccc([N+](=O)[O-])c(NCc4ccco4)c3)CC2)c1	0.2	-66.6*	-9.8	3.2	11.7
COc1ccc(NC(=O)CN2C(=O)c3cccnc3Sc3ccccc32)cc1OC	-0.6	11.0	-4.3	0.7	-8.3
COc1ccc(NC(=O)CSc2nnc(-c3cccs3)o2)cc1	-0.7	6.5	-1.0	-1.2	-1.1
Cc1cn2c(=O)cc(COC(=O)COc3ccc(C)c(C)c3)nc2s1	-0.6	-38.0*	-2.1	23.8	-0.2
CN(c1ccc(OCC(=O)OCC(=O)Nc2ccccc2F)cc1)S(=O)(=O)c1cccs1	3.1	-40.1*	-6.5	36.3*	10.0
COc1ccccc1OCCn1c(NC(=O)c2ccccc2Cl)nc2ccccc21	0.1	-4.0	-0.9	-0.5	6.6
O=C(CS(=O)(=O)Cc1ccccc1)N1CCN(c2cccc(C(F)(F)F)c2)CC1	0.5	-33.4*	-1.7	12.5	-7.2
O=C(O)/C=C/C(=O)Nc1cccc(C(F)(F)F)c1	0.3	-4.6	1.6	3.4	2.0
C=CCc1ccc(OCC(O)CN2CCN(Cc3ccc(Cl)cc3)CC2)c(OC)c1 (configuration not stated)	1.2	-13.8	-10.8	42.6*	4.4
CCC(=O)c1ccc(OCc2ccc(C(=O)OC)cc2)cc1	-0.5	-22.5	-4.0	15.8	-3.8
SMILES	TRHR agonist	D1 antag	D1 potentiator	D1 ag	TRHR PAM
Cc1cccc(CNC(=O)C2CCN(c3nc4ccc(Cl)cc4[nH]3)CC2)c1	-0.8	11.3	-0.7	42.3*	-2.3
COc1ccc(-c2nnc(SCCOc3ccccc3C)o2)cc1OC	1.4	-22.3	-3.4	21.0	-0.1
Cc1cc(Cl)ccc1NC(=S)NCCc1ccc(Cl)cc1	0.5	-25.2	-0.5	13.7	-3.6
Cc1ccc(Cn2cc3c(n2)-c2c(oc(C(=O)Nc4ccc(F)cc4F)c2C)CC3)cc1	0.2	0.7	-0.3	3.2	4.5
CCn1ccc2cc(S(=O)(=O)N3CCC(C(=O)NCCc4ccccc4Cl)CC3)ccc21	-0.2	-39.8*	2.5	2.9	1.3
Cc1c(C(=O)Nc2ccc(Br)cc2F)sc2ncnc(N(C)C3CCCCC3)c12	0.6	-2.0	-2.8	1.2	-0.5
O=C(Nc1ccc(F)c(Cl)c1)c1cccnc1	0.3	-9.3	-1.8	2.9	-6.4
COc1cc(/C=C2/SC(=S)N(Cc3ccccc3)C2=O)ccc1O	39.4*	6.5	7.8	102.3*	6.8
Cc1ccc(N2C(=O)c3ccc(C(=O)Nc4cccnc4)cc3C2=O)c(C)c1	-0.2	-0.4	-2.6	-0.2	9.5
Brc1ccc(C2=CC(c3cccs3)n3ncnc3N2)cc1 (configuration not stated)	66.3*	8.1	1.1	59.7*	3.4
N#C/C(=N\Nc1ccc(Cl)c(Cl)c1)C(=O)C1CC1	0.2	-44.3*	-4.8	23.0	-3.0
COc1ccc(-c2cn3c(C)c(C(=O)Nc4cccc(C)n4)sc3n2)cc1	1.5	-59.1*	-4.3	1.3	0.5
C=CCN1C(=O)/C(=C/c2ccc(OCC(=O)O)cc2)S/C1=N/c1nccs1	-1.3	-10.9	-3.9	4.0	13.2
Cc1oc(-c2cccc(Br)c2)nc1Cn1c(=O)cc(-c2ccccc2)c2c(C)nn(C)c21	0.2	12.2	-1.9	1.1	9.8
O=C(NCCO)c1cccc(Nc2nc(-c3ccccc3)c3cc(Cl)ccc3n2)c1	-0.1	-23.7	4.0	0.4	31.4*
CCOc1cccc2sc(N(CCN(C)C)C(=O)c3cc4ccccc4cc3OC)nc12	-0.4	-70.4*	6.0	32.8*	8.3
CCOC(=O)C1(Cc2cccc(OC)c2)CCN(CC(O)CO)CC1 (configuration not stated)	-0.7	-44.5*	-5.8	0.8	-3.3
COc1cc(-c2c(C(C)=O)c(C)nc3c2C(=O)c2ccccc2-3)cc(OC)c1OC	0.0	2.6	0.5	-1.2	-8.6
O=C(CSc1oc(-c2ccccc2)nc1S(=O)(=O)c1ccc(Br)cc1)c1ccccc1	0.7	-9.6	-0.9	4.0	0.8
COc1cc(C)c(CN2CCN(CC(=O)Nc3ccccc3C(=O)NC3CC3)CC2)cc1OC	-0.1	-30.2*	-5.7	0.4	-9.9
Cc1ncc(CN2CCN(Cc3ccccc3)C(CCO)C2)s1 (configuration not stated)	-0.7	-5.6	5.2	0.4	21.8
COc1ccc(Cn2ccnc2SCC(=O)Nc2ccccc2OC)cc1	0.0	-7.9	-2.5	7.6	-6.0
N#CC(C(=O)OCc1ccccc1)c1nc2ccccc2nc1N1CCOCC1 (configuration not stated)	5.7	7.7	4.3	33.5*	1.2
O=C(CSc1ncnc2c1oc1ccccc12)Nc1nc2ccccc2s1	0.7	-48.2*	4.2	-1.6	0.0
Cc1ccc(-c2nnc(Nc3ccc(F)cc3)c3ccccc23)cc1S(=O)(=O)NC(C)C	-0.4	-33.7*	-3.1	-1.2	6.7
